# Data reported in PMC7862700, “An all-to-all approach to the identification of sequence-specific readers for epigenetic DNA modifications on cytosine”.
# Tests used:
# Experiment in all cases: DAPPL (digital affinity profiling via proximity ligation, sequencing); 10 mM Tris-HCl pH 7.5, 50 mM NaCl, 1 mM DTT, 4% glycerol, room temperature, 30 min; GST-TFs on glutathione beads, 16-mer random dsDNA library, 0.1% formaldehyde crosslink after washing; high values mean tight binding
# FLI1 = target: T1, FLI1 (Homo sapiens, UniProt Q01543 1-452); settings: protein: recombinant; tags: N-terminal GST; dsDNA, one strand shown
# T1 sequence: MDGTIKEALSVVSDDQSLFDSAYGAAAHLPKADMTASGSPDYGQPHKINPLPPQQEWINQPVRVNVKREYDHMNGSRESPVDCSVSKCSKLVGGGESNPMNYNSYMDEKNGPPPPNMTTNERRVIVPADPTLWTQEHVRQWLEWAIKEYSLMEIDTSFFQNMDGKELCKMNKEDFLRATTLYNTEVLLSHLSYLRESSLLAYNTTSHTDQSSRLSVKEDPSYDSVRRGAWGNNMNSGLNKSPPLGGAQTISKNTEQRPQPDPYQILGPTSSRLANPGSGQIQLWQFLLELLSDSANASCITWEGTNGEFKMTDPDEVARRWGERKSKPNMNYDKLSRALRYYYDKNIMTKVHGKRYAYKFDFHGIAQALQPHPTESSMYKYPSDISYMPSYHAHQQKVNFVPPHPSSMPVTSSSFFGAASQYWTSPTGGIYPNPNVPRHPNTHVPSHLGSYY
# How it was run: (§1)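 Sequencing on an Illumina NextSeq500 followed washing, crosslinking with 0.1% formaldehyde, proximity ligation (BsaI/T4 ligase, 1 h, 37 °C) and PCR amplification of pools that had been incubated for 30 min at room temperature with 200 nmole of a random double-stranded 16-mer DNA library in Tris/NaCl/DTT/glycerol buffer. Each pool held DNA-barcoded human transcription factors, expressed in yeast as GST fusions and captured on glutathione beads, plus a tag-only sample. Binding signal is a hexamer's read frequency for a factor divided by its frequency in the tag-only sample.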
# ELK1 = target: T2, ELK1 (Homo sapiens, UniProt P19419 1-428); settings: protein: recombinant; tags: N-terminal GST; dsDNA, one strand shown
# T2 sequence: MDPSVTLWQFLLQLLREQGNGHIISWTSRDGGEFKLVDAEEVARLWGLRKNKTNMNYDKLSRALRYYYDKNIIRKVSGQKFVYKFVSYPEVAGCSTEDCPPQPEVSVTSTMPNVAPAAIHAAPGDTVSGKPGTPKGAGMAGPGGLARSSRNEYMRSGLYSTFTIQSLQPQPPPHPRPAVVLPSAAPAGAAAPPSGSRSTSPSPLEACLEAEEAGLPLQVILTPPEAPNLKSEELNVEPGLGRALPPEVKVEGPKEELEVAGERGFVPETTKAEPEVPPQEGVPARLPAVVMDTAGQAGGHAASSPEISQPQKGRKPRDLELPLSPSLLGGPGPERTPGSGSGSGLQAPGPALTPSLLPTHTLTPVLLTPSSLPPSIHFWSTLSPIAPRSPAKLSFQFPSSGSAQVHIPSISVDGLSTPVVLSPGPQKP
# How it was run: as §1
# GABPA = target: T3, GABPA (Homo sapiens, UniProt Q06546 1-454); settings: protein: recombinant; tags: N-terminal GST; dsDNA, one strand shown
# T3 sequence: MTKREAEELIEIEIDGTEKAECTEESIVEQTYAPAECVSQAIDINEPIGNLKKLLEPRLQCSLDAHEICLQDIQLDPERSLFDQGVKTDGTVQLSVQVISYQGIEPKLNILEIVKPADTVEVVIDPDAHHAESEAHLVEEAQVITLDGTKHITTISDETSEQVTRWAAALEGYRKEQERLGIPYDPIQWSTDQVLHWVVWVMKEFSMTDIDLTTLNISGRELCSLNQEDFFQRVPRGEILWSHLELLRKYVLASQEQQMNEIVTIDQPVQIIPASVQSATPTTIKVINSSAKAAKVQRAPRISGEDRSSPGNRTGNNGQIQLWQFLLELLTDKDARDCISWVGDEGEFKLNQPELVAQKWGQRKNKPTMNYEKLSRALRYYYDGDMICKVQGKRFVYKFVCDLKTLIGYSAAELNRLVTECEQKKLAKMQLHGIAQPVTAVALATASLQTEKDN
# How it was run: as §1
# ERG = target: T4, ERG (Homo sapiens, UniProt P11308 1-479); settings: protein: recombinant; tags: N-terminal GST; dsDNA, one strand shown
# T4 sequence: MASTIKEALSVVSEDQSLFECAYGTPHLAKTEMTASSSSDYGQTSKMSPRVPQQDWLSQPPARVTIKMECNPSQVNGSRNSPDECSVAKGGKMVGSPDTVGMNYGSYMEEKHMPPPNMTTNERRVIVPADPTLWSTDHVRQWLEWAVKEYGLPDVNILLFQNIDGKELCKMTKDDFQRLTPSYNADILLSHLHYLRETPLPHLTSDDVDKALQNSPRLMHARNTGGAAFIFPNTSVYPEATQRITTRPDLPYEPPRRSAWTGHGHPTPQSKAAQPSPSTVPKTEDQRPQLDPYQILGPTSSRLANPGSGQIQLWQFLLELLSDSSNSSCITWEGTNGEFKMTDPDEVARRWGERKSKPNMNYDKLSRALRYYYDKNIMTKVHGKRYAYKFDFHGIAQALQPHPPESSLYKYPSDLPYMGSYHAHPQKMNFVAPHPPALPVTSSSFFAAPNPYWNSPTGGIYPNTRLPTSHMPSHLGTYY
# How it was run: as §1
# ELF1 = ELF1 (Homo sapiens, UniProt P32519 1-619); settings: protein: recombinant; tags: N-terminal GST; dsDNA, one strand shown
# How it was run: as §1
# EHF = target: T5, EHF (Homo sapiens, UniProt Q9NZC4 1-300); settings: protein: recombinant; tags: N-terminal GST; dsDNA, one strand shown
# T5 sequence: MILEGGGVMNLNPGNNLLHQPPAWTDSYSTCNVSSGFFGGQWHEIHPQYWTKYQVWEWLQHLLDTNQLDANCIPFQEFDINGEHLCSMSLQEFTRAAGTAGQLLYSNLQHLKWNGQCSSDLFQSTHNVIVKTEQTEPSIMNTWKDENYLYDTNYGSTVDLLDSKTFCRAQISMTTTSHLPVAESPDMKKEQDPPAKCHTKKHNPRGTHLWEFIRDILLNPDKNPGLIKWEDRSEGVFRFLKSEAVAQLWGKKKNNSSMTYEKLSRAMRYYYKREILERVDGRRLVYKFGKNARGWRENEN
# How it was run: as §1
# SPI1 = SPI1 (Homo sapiens, UniProt P17947 1-270); settings: protein: recombinant; tags: N-terminal GST; dsDNA, one strand shown
# How it was run: as §1
# SPIB = SPIB (Homo sapiens, UniProt Q01892 1-262); settings: protein: recombinant; tags: N-terminal GST; dsDNA, one strand shown
# How it was run: as §1
# ELK3 = target: T6, ELK3 (Homo sapiens, UniProt P41970 1-407); settings: protein: recombinant; tags: N-terminal GST; dsDNA, one strand shown
# T6 sequence: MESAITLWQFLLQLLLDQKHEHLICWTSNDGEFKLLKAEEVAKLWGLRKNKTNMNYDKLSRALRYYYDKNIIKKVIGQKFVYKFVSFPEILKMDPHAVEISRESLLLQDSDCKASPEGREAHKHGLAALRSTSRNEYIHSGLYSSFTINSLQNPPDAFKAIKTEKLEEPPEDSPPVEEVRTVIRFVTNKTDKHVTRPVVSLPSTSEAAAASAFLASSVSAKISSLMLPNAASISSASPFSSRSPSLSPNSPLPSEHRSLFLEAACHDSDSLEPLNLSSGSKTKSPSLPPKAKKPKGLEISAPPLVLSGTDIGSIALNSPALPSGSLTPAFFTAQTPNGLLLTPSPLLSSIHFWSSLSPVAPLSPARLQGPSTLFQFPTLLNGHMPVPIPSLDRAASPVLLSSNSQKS
# How it was run: as §1
# FEV = target: T7, FEV (Homo sapiens, UniProt Q99581 1-238); settings: protein: recombinant; tags: N-terminal GST; dsDNA, one strand shown
# T7 sequence: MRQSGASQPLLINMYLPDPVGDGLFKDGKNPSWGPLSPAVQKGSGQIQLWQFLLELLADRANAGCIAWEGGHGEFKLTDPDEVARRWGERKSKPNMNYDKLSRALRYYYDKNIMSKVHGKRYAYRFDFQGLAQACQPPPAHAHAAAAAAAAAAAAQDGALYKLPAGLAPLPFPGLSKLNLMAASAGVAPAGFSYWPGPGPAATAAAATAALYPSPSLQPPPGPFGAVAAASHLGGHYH
# How it was run: as §1
# ETV5 = ETV5 (Homo sapiens, UniProt P41161 1-510); settings: protein: recombinant; tags: N-terminal GST; dsDNA, one strand shown
# How it was run: as §1
# HSF1 = HSF1 (Homo sapiens, UniProt Q00613 1-529); settings: protein: recombinant; tags: N-terminal GST; chain copies: 3; dsDNA, one strand shown
# How it was run: as §1
# SPIC = target: T8, SPIC (Homo sapiens, UniProt Q8N5J4 1-248); settings: protein: recombinant; tags: N-terminal GST; dsDNA, one strand shown
# T8 sequence: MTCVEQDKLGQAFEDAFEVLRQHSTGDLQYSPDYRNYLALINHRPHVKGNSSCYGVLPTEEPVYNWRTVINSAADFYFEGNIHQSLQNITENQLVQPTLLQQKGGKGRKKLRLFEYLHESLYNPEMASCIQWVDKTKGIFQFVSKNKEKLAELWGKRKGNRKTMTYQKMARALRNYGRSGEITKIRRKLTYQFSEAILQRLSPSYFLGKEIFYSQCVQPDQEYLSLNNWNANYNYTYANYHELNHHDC
# How it was run: as §1
# ELF4 = ELF4 (Homo sapiens, UniProt Q99607 1-663); settings: protein: recombinant; tags: N-terminal GST; dsDNA, one strand shown
# How it was run: as §1
# ELK4 = target: T9, ELK4 (Homo sapiens, UniProt P28324-2 1-405); settings: protein: recombinant; tags: N-terminal GST; dsDNA, one strand shown
# T9 sequence: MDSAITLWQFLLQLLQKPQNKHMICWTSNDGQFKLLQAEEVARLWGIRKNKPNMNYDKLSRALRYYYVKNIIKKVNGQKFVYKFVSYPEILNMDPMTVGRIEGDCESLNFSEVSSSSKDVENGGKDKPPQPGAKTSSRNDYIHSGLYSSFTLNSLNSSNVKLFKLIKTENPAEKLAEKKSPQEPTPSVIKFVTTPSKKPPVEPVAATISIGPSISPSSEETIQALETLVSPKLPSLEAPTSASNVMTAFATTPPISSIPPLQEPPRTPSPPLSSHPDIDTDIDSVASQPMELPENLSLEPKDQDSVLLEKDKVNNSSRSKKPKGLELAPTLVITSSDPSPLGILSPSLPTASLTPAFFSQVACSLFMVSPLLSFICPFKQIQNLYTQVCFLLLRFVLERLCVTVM
# How it was run: as §1
# ETV2 = target: T10, ETV2 (Homo sapiens, UniProt O00321 1-342); settings: protein: recombinant; tags: N-terminal GST; dsDNA, one strand shown
# T10 sequence: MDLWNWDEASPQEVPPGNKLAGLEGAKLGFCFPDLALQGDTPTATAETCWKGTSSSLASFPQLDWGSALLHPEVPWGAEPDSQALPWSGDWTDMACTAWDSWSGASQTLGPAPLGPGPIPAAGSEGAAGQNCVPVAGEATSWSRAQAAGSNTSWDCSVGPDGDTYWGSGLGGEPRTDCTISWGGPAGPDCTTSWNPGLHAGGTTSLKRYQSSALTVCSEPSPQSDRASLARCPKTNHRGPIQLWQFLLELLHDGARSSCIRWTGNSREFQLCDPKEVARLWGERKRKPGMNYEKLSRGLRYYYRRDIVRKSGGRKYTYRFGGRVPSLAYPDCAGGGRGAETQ
# How it was run: as §1
# ELF3 = target: T11, ELF3 (Homo sapiens, UniProt P78545 1-371); settings: protein: recombinant; tags: N-terminal GST; dsDNA, one strand shown
# T11 sequence: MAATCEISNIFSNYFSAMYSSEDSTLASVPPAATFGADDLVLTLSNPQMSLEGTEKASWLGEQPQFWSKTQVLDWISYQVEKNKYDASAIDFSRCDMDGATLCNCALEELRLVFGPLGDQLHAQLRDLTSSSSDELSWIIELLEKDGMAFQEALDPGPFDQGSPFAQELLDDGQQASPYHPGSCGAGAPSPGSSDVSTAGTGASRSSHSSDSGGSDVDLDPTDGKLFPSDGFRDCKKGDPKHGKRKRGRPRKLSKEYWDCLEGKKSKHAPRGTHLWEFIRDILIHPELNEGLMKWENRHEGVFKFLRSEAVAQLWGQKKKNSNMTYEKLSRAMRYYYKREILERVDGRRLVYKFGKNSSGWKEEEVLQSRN
# How it was run: as §1
# CRX = CRX (Homo sapiens, UniProt O43186 1-299); settings: protein: recombinant; tags: N-terminal GST; dsDNA, one strand shown
# How it was run: as §1
# ETV1 = ETV1 (Homo sapiens, UniProt P50549 1-477); settings: protein: recombinant; tags: N-terminal GST; dsDNA, one strand shown
# How it was run: as §1
# Chain of ETV1 (P50549 whole entry): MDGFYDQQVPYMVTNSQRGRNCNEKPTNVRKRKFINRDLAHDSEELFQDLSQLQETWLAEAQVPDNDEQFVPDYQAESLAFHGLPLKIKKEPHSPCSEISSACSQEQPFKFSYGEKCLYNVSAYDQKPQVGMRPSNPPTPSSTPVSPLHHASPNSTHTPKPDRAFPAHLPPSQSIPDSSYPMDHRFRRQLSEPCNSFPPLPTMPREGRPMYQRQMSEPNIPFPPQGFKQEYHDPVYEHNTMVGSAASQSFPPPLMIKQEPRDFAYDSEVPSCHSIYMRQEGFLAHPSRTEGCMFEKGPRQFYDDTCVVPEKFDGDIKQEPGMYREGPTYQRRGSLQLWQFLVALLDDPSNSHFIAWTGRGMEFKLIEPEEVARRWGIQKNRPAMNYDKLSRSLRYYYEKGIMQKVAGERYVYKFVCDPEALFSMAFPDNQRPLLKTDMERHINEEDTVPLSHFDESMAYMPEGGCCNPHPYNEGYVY
# Chain of HSF1 (Q00613 whole entry): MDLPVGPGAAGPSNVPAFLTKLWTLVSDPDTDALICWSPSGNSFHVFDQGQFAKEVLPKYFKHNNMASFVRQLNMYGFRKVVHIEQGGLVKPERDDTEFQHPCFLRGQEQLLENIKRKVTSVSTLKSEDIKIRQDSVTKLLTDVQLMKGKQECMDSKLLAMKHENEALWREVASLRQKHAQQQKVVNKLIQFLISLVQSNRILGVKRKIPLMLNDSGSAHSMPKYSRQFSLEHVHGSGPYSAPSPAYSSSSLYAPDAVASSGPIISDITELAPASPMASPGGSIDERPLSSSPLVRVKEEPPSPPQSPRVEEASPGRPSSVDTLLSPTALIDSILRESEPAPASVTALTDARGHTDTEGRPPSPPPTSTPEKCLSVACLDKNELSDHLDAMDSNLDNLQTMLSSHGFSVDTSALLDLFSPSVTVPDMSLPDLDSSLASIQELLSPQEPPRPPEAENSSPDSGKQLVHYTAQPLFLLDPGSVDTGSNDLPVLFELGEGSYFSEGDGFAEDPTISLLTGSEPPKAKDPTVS
# Chain of ELF1 (P32519 whole entry): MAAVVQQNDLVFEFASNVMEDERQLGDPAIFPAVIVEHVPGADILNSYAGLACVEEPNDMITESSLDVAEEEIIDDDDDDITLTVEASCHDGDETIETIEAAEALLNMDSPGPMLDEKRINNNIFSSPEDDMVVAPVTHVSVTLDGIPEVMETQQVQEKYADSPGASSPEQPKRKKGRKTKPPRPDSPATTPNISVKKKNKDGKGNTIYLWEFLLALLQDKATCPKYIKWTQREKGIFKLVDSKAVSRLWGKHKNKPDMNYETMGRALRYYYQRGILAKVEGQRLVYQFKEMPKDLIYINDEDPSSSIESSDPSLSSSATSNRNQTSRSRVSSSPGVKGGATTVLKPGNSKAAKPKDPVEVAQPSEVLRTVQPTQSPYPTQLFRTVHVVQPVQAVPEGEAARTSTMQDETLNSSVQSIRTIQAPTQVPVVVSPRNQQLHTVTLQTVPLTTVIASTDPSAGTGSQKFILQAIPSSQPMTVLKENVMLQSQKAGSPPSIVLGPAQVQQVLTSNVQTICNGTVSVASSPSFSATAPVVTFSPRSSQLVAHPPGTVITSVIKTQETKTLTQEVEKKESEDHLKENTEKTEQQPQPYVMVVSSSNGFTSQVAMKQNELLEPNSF
# Chain of CRX (O43186 whole entry): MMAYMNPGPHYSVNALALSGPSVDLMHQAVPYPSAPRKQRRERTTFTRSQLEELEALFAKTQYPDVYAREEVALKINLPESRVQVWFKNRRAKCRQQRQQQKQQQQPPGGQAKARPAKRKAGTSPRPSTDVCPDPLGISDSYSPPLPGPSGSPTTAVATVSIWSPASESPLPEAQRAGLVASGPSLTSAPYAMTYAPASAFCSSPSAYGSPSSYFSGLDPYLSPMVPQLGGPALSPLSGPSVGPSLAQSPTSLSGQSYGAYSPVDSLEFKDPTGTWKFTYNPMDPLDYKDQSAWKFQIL
# Chain of ELF4 (Q99607 whole entry): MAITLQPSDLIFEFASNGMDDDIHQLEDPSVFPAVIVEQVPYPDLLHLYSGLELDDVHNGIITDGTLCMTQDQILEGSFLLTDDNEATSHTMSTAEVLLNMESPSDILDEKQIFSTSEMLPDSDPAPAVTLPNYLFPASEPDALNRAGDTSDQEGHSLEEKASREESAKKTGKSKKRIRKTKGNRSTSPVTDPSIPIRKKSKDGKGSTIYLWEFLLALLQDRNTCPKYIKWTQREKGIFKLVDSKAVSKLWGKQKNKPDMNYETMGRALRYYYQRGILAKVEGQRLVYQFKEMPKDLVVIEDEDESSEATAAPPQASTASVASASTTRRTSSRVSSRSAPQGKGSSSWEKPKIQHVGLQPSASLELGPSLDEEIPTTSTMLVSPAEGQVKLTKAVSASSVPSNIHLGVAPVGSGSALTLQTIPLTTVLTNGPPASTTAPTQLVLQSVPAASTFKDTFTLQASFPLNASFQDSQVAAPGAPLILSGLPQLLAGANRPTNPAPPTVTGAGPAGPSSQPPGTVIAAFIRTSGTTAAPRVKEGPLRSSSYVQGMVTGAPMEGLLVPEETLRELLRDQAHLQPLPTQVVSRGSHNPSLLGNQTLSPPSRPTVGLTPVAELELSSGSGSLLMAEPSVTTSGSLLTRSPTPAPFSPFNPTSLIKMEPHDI
# Chain of SPIB (Q01892 whole entry): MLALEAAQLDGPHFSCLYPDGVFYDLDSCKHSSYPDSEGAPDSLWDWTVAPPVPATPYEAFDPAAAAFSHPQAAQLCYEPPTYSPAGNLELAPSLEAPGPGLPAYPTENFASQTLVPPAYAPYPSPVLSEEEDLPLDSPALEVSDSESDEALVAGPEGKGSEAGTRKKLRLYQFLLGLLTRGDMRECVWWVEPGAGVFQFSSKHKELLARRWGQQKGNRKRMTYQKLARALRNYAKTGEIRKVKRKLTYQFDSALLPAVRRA
# Chain of ETV5 (P41161 whole entry): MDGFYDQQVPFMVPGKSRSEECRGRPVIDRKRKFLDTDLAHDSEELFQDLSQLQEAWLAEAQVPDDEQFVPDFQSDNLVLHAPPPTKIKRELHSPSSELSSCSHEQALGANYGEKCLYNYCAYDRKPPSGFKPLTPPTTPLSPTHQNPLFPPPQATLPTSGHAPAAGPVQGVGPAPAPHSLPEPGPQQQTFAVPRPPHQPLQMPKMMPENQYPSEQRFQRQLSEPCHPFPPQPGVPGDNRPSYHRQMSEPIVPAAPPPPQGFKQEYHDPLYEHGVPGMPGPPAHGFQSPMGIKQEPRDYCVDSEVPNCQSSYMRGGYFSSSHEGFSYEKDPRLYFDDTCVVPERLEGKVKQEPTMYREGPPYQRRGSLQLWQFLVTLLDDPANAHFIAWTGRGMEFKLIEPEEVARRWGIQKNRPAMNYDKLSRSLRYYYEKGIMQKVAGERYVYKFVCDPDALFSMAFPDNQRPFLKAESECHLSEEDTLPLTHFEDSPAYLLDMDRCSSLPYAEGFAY
sequence,measurement,setting,value
TCTCCT,binding signal,FLI1,"1.45 fold enrichment (6-mer frequency, TF over GST control)"
same,binding signal,ELK1,"1.41 fold enrichment (6-mer frequency, TF over GST control)"
same,binding signal,GABPA,"1.53 fold enrichment (6-mer frequency, TF over GST control)"
same,binding signal,ERG,"1.37 fold enrichment (6-mer frequency, TF over GST control)"
same,binding signal,ELF1,"1.38 fold enrichment (6-mer frequency, TF over GST control)"
same,binding signal,EHF,"1.43 fold enrichment (6-mer frequency, TF over GST control)"
same,binding signal,SPI1,"1.6 fold enrichment (6-mer frequency, TF over GST control)"
same,binding signal,SPIB,"1.4 fold enrichment (6-mer frequency, TF over GST control)"
same,binding signal,ELK3,"1.46 fold enrichment (6-mer frequency, TF over GST control)"
same,binding signal,FEV,"1.43 fold enrichment (6-mer frequency, TF over GST control)"
same,binding signal,ETV5,"1.33 fold enrichment (6-mer frequency, TF over GST control)"
same,binding signal,HSF1,"1.55 fold enrichment (6-mer frequency, TF over GST control)"
same,binding signal,SPIC,"1.59 fold enrichment (6-mer frequency, TF over GST control)"
same,binding signal,ELF4,"1.51 fold enrichment (6-mer frequency, TF over GST control)"
same,binding signal,ELK4,"1.38 fold enrichment (6-mer frequency, TF over GST control)"
same,binding signal,ETV2,"1.43 fold enrichment (6-mer frequency, TF over GST control)"
same,binding signal,ELF3,"1.7 fold enrichment (6-mer frequency, TF over GST control)"
same,binding signal,CRX,"1.55 fold enrichment (6-mer frequency, TF over GST control)"
same,binding signal,ETV1,"1.49 fold enrichment (6-mer frequency, TF over GST control)"
